Measured potencies and affinities stand elsewhere.
Columns and labels:
[1] = tested on: Klebsiella pneumoniae; conditions: Concentration 32 ug.mL-1;; ASSAY_TEST Inhibition of Bacterial Growth; detection method Absorption (OD600); MEDIA CAMHB; plate type 384well; NBS; CORNING #3640; time 18 hr
[2] = tested on: Candida albicans; conditions: Concentration 32 ug.mL-1; ASSAY_TEST Inhibition of Fungal Growth; detection method Absorption (OD530)
[3] = tested on: Cryptococcus neoformans; conditions: Concentration 32 ug.mL-1; ASSAY_TEST Inhibition of Fungal Growth; detection method Resazurin; Absorption (OD600-OD570); plate type 384well; NBS; CORNING #3640

SMILES | Inhibition [1] | Inhibition [2] | Inhibition [3]
CC(C)CCNC(=O)CSc1nnc2c3cc(-c4ccccc4)nn3ccn12 | 15.29% | 4.42% | -17.81%
Cc1ccc(N(CC(=O)OC(C)(C)C)S(=O)(=O)c2cccn3cnnc23)cc1 | 9.31% | 3.93% | -6.45%
Cc1cccc(N(CC(=O)OC(C)(C)C)S(=O)(=O)c2cccn3c(C)nnc23)c1 | 8.25% | 2.37% | -7.45%
CC(C)c1nnc2c(SCC(=O)Nc3ccc(F)cc3F)nc3ccccc3n12 | 13.12% | -0.24% | -26.87%
COc1ccc(OC)c(NC(=O)Cn2nc3ccc(-c4ccc(Cl)cc4)nn3c2=O)c1 | 15.39% | 0.24% | -17.15%
CC(C)c1nnc2c(=O)n(CC(=O)Nc3ccc(F)cc3)c3ccccc3n12 | 21.13% | 1.82% | -21.16%
COc1ccc(C(=O)CSc2nnc3c(=O)n(-c4ccc(F)c(F)c4)ccn23)cc1OC | 11.04% | 3.34% | -3.67%
CCc1nnc2c(S(=O)(=O)N(Cc3cc(F)cc(F)c3)c3ccc(F)cc3)cccn12 | -0.25% | 4.45% | -8.28%
O=C(CSc1nnc2c(=O)n(-c3ccccc3)ccn12)Nc1ccccc1F | 7.24% | -0.73% | -14.95%
Cc1cccc(NC(=O)CSc2nnc3c4cc(-c5ccccc5)nn4ccn23)c1C | 7.23% | 5.25% | -12.53%
COc1ccc(-c2cc3c4nn(CC(=O)Nc5ccc(F)cc5)c(=O)n4ccn3n2)cc1 | 1.02% | 15.17% | -16.6%
COc1ccc(CN(c2ccc(F)cc2)S(=O)(=O)c2cccn3c(C)nnc23)cc1 | 13.21% | 1.16% | -6.38%
COc1ccc(-c2cc3c4nnc(CCC(=O)NCc5ccccc5Cl)n4ccn3n2)cc1 | 3.58% | 1.3% | -11.66%
COC(=O)c1ccc(CN(c2ccc(C)cc2)S(=O)(=O)c2ccc3nnc(C)n3c2)o1 | 8.84% | 0.1% | -13.09%
COc1ccccc1-n1ccn2c(=O)n(Cc3ccc(F)cc3Cl)nc2c1=O | 1.73% | 3.67% | -6.11%
COc1ccc(-c2cc3c4nnc(SCC(=O)Nc5ccc(C)cc5Cl)n4ccn3n2)cc1 | 11.06% | 0.54% | -30.51%
Cc1cc(C)cc(Nc2nc(C)cc3nn(CC(=O)Nc4ccc(C)c(F)c4)c(=O)n23)c1 | 19.17% | 3.06% | -10.1%
Cc1ccc(C)c(Cn2nc3n(CC(C)C)c(=O)c4sccc4n3c2=O)c1 | 7.9% | -1.65% | -8.63%
CCc1ccc(N(Cc2ccc(C)cc2)S(=O)(=O)c2cccn3cnnc23)cc1 | -0.39% | 4.26% | -5.61%
CCOc1ccc(NC(=O)Cn2nc3ccc(-c4ccc(C)c(C)c4)nn3c2=O)cc1 | 4.27% | 1.39% | -10.52%
COc1ccc(CNC(=O)Cn2nc3c4cc(-c5ccc(C)c(C)c5)nn4ccn3c2=O)cc1 | 7.73% | 11.15% | -12.47%

SMILES | Inhibition [1] | Inhibition [2] | Inhibition [3]
O=C(Cn1nc2c3c4c(sc3ncn2c1=O)CCCC4)NCc1ccccc1Cl | 0.41% | 2.22% | -5.52%
O=c1n(Cc2ccccc2F)nc2ccc(S(=O)(=O)N3CCCCCC3)cn12 | 2.58% | 0.84% | -9.24%
Cc1cccc(-c2nc(CSc3nc4ccccc4n4c(C)nnc34)c(C)o2)c1 | 10.71% | 3.22% | -23.71%
COc1cccc(-n2ccn3c(SCc4ccc(C)cc4)nnc3c2=O)c1 | 12.94% | 3.44% | -15.83%
CC1CCN(C(=O)Cn2nc3n(Cc4cccs4)c(=O)c4sccc4n3c2=O)CC1 | 0.67% | 6.15% | -10.95%
N#CCn1nc2n(CCC(=O)NC3CCCCC3)c(=O)c3ccccc3n2c1=O | 0.53% | 1.95% | 1.45%
Cc1ccc(CNC(=O)Cn2nc3ccc(SCc4ccc(Cl)cc4)nn3c2=O)cc1 | 9.12% | 20.24% | -27.26%
Cc1cc(C)c(NC(=O)Cn2nc3c(Sc4cccc(F)c4)nccn3c2=O)c(C)c1 | 9.01% | 0.95% | -7.48%
O=S(=O)(c1cccn2cnnc12)N(Cc1ccccc1F)c1ccc(F)c(F)c1 | 13.33% | 5.39% | -3.16%
CCCCN(C)c1ccc2nnc(CCc3nc(-c4cc(OC)cc(OC)c4)no3)n2n1 | 6.4% | 9.61% | -5.17%
Cc1ccc(-c2ccc3nn(CC(=O)N4CCN(c5ccc(F)cc5)CC4)c(=O)n3n2)cc1C | 1.03% | 7.38% | -10.89%
COc1ccc(-n2ccn3c(=O)n(Cc4ccccc4Cl)nc3c2=O)cc1Cl | 3.5% | 1.04% | 0.74%
CCOc1ccc(NC(=O)Cn2nc3ccc(-c4ccccc4)nn3c2=O)cc1 | 6.87% | 4.93% | -6.8%
CCC(Sc1nnc2c(=O)n(-c3cccc(OC)c3)ccn12)C(=O)Nc1ccccc1C (stereo not drawn) | 4.33% | 0.82% | -7.71%
O=S(=O)(c1cccn2cnnc12)N(Cc1cccc(Cl)c1)c1ccc(F)cc1 | 7.99% | -0.14% | -8.04%
Cc1cc(C)cc(N(Cc2ccc(F)cc2)S(=O)(=O)c2cccn3cnnc23)c1 | 7.95% | 1.02% | -10.98%
COc1cccc(-n2ccn3c(SC(C)C(=O)c4ccc(C)c(C)c4)nnc3c2=O)c1 (stereo not drawn) | 3.32% | 2.99% | -3.88%
COc1cccc(Oc2nccn3c(=O)n(CC(=O)Nc4cccc(Br)c4)nc23)c1 | 6.87% | 0.25% | -8.58%
Cc1ccc(Oc2nccn3c(=O)n(CC(=O)Nc4ccc(F)cc4F)nc23)cc1 | 1.97% | 0.56% | -6.68%
CSc1cccc(NC(=O)Cn2nc3c4c5c(sc4ncn3c2=O)CCCC5)c1 | -0.84% | 7.75% | -24.58%
Cc1cccc(Oc2nccn3c(=O)n(CC(=O)N4CCN(c5ccccc5F)CC4)nc23)c1C | -1.33% | 1.02% | -17.84%

SMILES | Inhibition [1] | Inhibition [2] | Inhibition [3]
CN(C(=O)Cn1nc2n(Cc3cccs3)c(=O)c3sccc3n2c1=O)c1ccccc1 | -2.89% | 0.01% | -9.21%
COc1ccc(NC(=O)Cn2nc3ccc(-c4ccc(Cl)cc4)nn3c2=O)cc1OC | 8.45% | -2.47% | -11.98%
COc1ccc(NC(=O)Cn2nc3c(N4CCCC4)nccn3c2=O)cc1Cl | 15.87% | 1.28% | -15.33%
COc1ccc(-c2cc3c4nnc(SCC(=O)Nc5ccc(OC)c(Cl)c5)n4ccn3n2)cc1 | 6.25% | 2.5% | -21.63%
Cc1cccc(Oc2nccn3c(=O)n(CC(=O)Nc4cccc(C(F)(F)F)c4)nc23)c1C | 9.81% | 16% | -8.68%
CC(C)c1nnc2c(SCC(=O)N3CCN(c4ccc(F)cc4)CC3)nc3ccccc3n12 | 12.93% | -0.12% | -22.8%
Cn1c(=O)c2sccc2n2c(=O)n(Cc3ccc(Cl)cc3)nc12 | 4.35% | -0.47% | -19.86%
CC(C)CCn1c(=O)c2sccc2n2c(=O)n(CC(N)=O)nc12 | 10.09% | -1.13% | -22.72%
Cc1ccc2c(c1)N(C(=O)Cn1nc3ccc(S(=O)(=O)C(C)(C)C)nn3c1=O)CCO2 | 13.78% | 0.51% | -14.77%
COC(=O)c1ccc(NC(=O)Cn2nc3ccc(SCc4ccc(Cl)cc4)nn3c2=O)cc1 | 3.21% | 46.24% | -5.53%
COc1cccc(-n2ccn3c(SCc4cccc(F)c4)nnc3c2=O)c1 | 9.47% | 1.25% | -9.96%
CC(C)(C)Sc1ccc2nn(CC(=O)NCc3ccc(Cl)cc3)c(=O)n2n1 | 10.39% | 0.88% | -9.66%
Cc1ccccc1Oc1nccn2c(=O)n(CC(=O)Nc3ccc(Cl)c(Cl)c3)nc12 | 6.86% | 2.23% | -12.87%
O=C(CSc1nnc2c(=O)n(-c3cccc(F)c3)ccn12)Nc1ccc(Br)cc1 | 9.48% | 6.65% | -9.7%
Cc1ccc(-c2ccc3nn(CC(=O)Nc4ccc(Br)cc4F)c(=O)n3n2)cc1 | 9.08% | 3.52% | -13.83%
CCCNC(=O)Cn1nc2cc(C)nc(Nc3cc(C)cc(C)c3)n2c1=O | 18.12% | 5.03% | -9.02%
CCC(C)NC(=O)Cn1nc2n(CCC(C)C)c(=O)c3sccc3n2c1=O (stereo not drawn) | 0.17% | -2.39% | -17.2%
O=S(=O)(c1ccc2nncn2c1)N(Cc1ccccc1F)c1ccc2c(c1)OCCO2 | 4.19% | 7.13% | -6.58%
COc1ccc(N2CCN(C(=O)Cn3nc4ccc(-c5ccccc5)nn4c3=O)CC2)cc1 | 3.53% | -1.43% | -4.25%

From ChEMBL document CHEMBL4513146, “CO-ADD screening of Karazin Kharkiv National University (Ukraine) compounds”
